KB-V1 cytotox – KB-V1 MDR subline cytotoxicity; KB-V1 MDR cells viability, CellTiter-Glo, 72 h; Potency, µM (doses to about 46.1 µM), hits mostly cytotoxic; 400,000 compounds, 3.4% hits; also: nearly all actives have a fitted effect of over 60% in size
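qHTS viability screen in drug-selected KB-V1 MDR cells: 72 h compound treatment at 37 degrees C, ATP luminescence end point.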
HT1080-NT tox – kills 2HG-producing HT-1080-NT fibrosarcoma cells; HT-1080-NT fibrosarcoma viability, CellTiter-Glo ATP luminescence, 48 h; Potency, µM (doses to about 46.1 µM), for the others: at the highest dose activity, negative = less viability, usual class: cytotoxic; 360,000 compounds, 1.6% hits; AID 686970;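 also: NT is the 2HG producing partner of a matched IDH1 knockdown line; 0% = DMSO-treated cells and -100% = media-only wells without cells; nearly all actives have a fitted effect of over 55% in size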
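Fibrosarcoma NT cells, 750 per well in 5% FBS RPMI, were exposed to compound for 48 hours. Viability: CellTiter-Glo luminescence.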
TDP1 cell CPT – DT40-hTDP1 cell growth loss with CPT; chicken DT40 Tdp1-/-;hTDP1 cells + 20 nM CPT, ATP luminescence, 48 h; Potency, µM (top dose mostly 46.2 µM), for the others: top-dose activity change, negative = growth inhibition, most hits filed as inhibitors; 420,000 compounds, 12% hits; also: nearly all actives have a fitted effect of over 55% in size
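Chicken DT40 Tdp1-/- cells stably complemented with human TDP1 were seeded at 400 cells/well in medium containing 20 nM camptothecin, exposed to pin-transferred compounds, and grown at 37 °C for at least 48 hr. Viability was read as ATP luminescence.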
HT1080 IDH1KD tx – toxicity to HT-1080 IDH1 knockdown cells (counter line) | HT-1080 IDH1 knockdown viability, ATP luminescence, 48 h | Potency, µM (doses to about 46.1 µM), inactives show at the highest dose activity, negative = toxicity, most hits filed as cytotoxic | 360,000 compounds, 2% hits | AID 686971;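 also: 0% = DMSO wells and -100% = cell-free medium wells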
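Viability of IDH1-knockdown HT-1080 fibrosarcoma cells was assessed by CellTiter-Glo after 48 h at 37 °C with titrated compound; concentration-effect curves were classified by fit quality and response size.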
KB-3-1 cytotox – KB-3-1 parental cell cytotoxicity. KB-3-1 viability, CellTiter-Glo ATP luminescence, 72 h. Potency, µM (top dose mostly 46.1 µM), most hits filed as cytotoxic. 400,000 compounds, 1.4% hits. AID 1347075; also: nearly all actives have a fitted effect of over 60% in size
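Parental KB-3-1 adenocarcinoma cells in phenol-red-free DMEM with 10% FBS were pin-treated with compounds at several concentrations, incubated 72 h at 37 °C, and viability read by CellTiter-Glo luminescence; concentration-effect curves were fitted after normalization.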
DT40 TDP1 no CPT – qHTS for Inhibitors of human tyrosyl-DNA phosphodiesterase 1 (TDP1): qHTS in cells in absence of CPT | DT40 Tdp1-/- hTDP1 cells, no CPT, ATP luminescence, 48 h | Potency, µM (series often up to 46.2 µM), for inactives: at the top dose activity change, negative = growth inhibition, hits mostly inhibitors | 420,000 compounds, 15% hits; also: nearly all actives have a fitted effect of over 55% in size
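Cells were dispensed at 400 per well, compounds added by pin tool, plates incubated ≥48 hr at 37 °C, then CellTiter-Glo added for 30 min at room temperature before luminescence reading. Line: DT40 Tdp1-/- complemented with hTDP1; camptothecin omitted.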
Numbers without * were called inactive; i = inactive; ? = inconclusive; nt = not tested or not shown; [ ] = dose if it differs, or a comment. A selection: hits, their analogues and other compounds. The true share with any hit is near 19%. Calls follow the shape of the dose curve; as a rule, active = well fitted curve in the direction sought with a large enough effect; inconclusive = small, poorly fitted or top-dose-only effect, or another doubt; inactive = no such curve, though single readings can be large; an effect the other way counts as inactive or inconclusive. Unless noted, % is scaled to controls: 0 for no effect and ±100 for the full control effect; potency is read from the fitted curve at half-maximal effect.

SMILES | KB-V1 cytotox | HT1080-NT tox | TDP1 cell CPT | HT1080 IDH1KD tx | KB-3-1 cytotox | DT40 TDP1 no CPT
Oc1ccc(Cl)cc1Nc1nc2ccccc2n2cnnc12 | ? | nt | -22% | nt | i | ?
COP(=O)(OC)c1nc(-c2cccc3ccccc23)oc1NCc1ccccc1 | 12µM* | -14% | 16µM* | 0% | ? | 18µM*
CCCCN(C)CCCNC(=O)C1CCN(c2nc3ccc(CC)cc3s2)CC1 | i | nt | 6.5µM* | nt | i | 5.8µM*
O=C(/C=C/c1ccc2c(c1)OCCO2)c1ccccc1 | i | -5% | ? | -12% | i | 16µM*
CC(=O)OCc1c(C)cc(C)c(/C=C(/C#N)C(N)=O)c1C | i | 0% | 9% | 8% | i | ?
C/C(=N\O)c1ccc2[nH]ccc2c1 | ? | -4% | 5% | 2% | i | 9%
CC(=O)Nc1ccc(NC(=O)CCc2c(C)nc3c(c(C)nn3-c3ccc(C)cc3)c2C)cc1 | nt | nt | 15µM* | nt | nt | ?
CSc1ccc(CN2CCCN(C)CC2)cc1 | i | -4% | -7% | 9% | i | -2%
CCc1cccc(CC)c1NC(=O)CSc1nc2ccc(N3C(=O)C4C(C3=O)[C@H]3C=C[C@@H]4C3)cc2s1 (some centres undefined) | i | 2% | ? | 26µM* | i | 8.2µM*
Cc1cccc(C(=O)Nc2cccc(-c3cnc4ccccc4n3)c2)c1 | i | 15% | ? | 12% | i | ?
CCC(C)Sc1ccc([C@@H]2[C@H]3C(=O)N(C)C(=O)[C@H]3[C@]3(C(=O)OC)CCCN23)cc1 (some centres undefined) | i | 21% | ? | 0% | i | 15µM*
Cc1ccc(S(=O)(=O)N2CCOC2CNC(=O)C(=O)NCCc2c[nH]c3ccccc23)cc1 (centres undefined) | i | -6% | ? | -6% | i | ?
COC(=O)c1ccccc1-c1cc(C)cc2c1OC(CNC(=O)c1cc(C)on1)C2 (centres undefined) | nt | nt | -9%[9.04 µM] | nt | nt | ?
O=C(CSc1nc2ccccc2n1Cc1cccc(C(F)(F)F)c1)NCc1ccccc1 | i | nt | 18µM* | nt | i | ?
COc1cccc(-n2c(SCC(=O)NCCC3=CCCCC3)nc3n[nH]c(C)c3c2=N)c1 | 13µM* | -14% | 16µM* | -24% | i | 15µM*
CC1Oc2ccccc2N(CC(=O)Nc2ccc3c(c2)OCCO3)C1=O (centres undefined) | 16µM* | 11% | -14% | -24% | i | ?
CCN(CC)C(=O)C1CCN(S(=O)(=O)c2ccc3c(c2)CCCN3C(=O)C2CCC2)CC1 | ? | 4% | 7.3µM* | -1% | i | ?
Cn1c(=O)c(C(=O)CSc2nnc(Nc3ccccc3)s2)c(N)n(Cc2ccccc2)c1=O | i | -12% | -20% | -10% | i | -13%
Cc1ccc(-c2ccc(CN3C(CC(C)C)C(=O)N(Cc4cn(CCC5OCCO5)nn4)CCS3(=O)=O)cc2)cc1 (centres undefined) | i | 18µM* | 15µM* | 18µM* | ? | 13µM*
Nc1ccccc1SC1CC(=O)N(c2ccc3c(c2)OCCO3)C1=O (centres undefined) | i | 5% | -25% | 1% | i | ?
CCC(=O)c1ccc(OCC(=O)OCC(=O)c2cc(C)n(CC3CCCO3)c2C)cc1 (centres undefined) | ? | 3% | 2% | 0% | i | 8%
Cc1cc(NC(=O)CN2C(=O)NC3(CCCCC3)C2=O)ccc1N1CCCC1 | i | 1% | -22% | -3% | ? | ?
CC(C)c1ccc(NCCC(=O)c2ccc(Br)cc2)cc1 | ? | 26% | -19% | 15% | i | -20%
OC(CC1CC12c1ccccc1-c1ncccc12)(c1ccccc1)c1ccccc1 (centres undefined) | ? | -29% | ? | -29% | i | 16µM*
CC(C)c1nc2ccc(C(=O)NCCCN3CCN(c4ccc(F)cc4)CC3)cc2o1 | i | nt | ? | nt | i | ?
SMILES | KB-V1 cytotox | HT1080-NT tox | TDP1 cell CPT | HT1080 IDH1KD tx | KB-3-1 cytotox | DT40 TDP1 no CPT
CCn1c(SCC(=O)N2CCCc3ccccc32)nnc1-c1c[nH]c2ccccc12 | i | -6% | ? | -4% | i | ?
Cc1ccc(/C=C/c2nc3ccccc3[nH]2)o1 | ? | ? | 23µM* | ? | i | 16µM*
CCOc1cc(/C=C2\C(=O)ON=C2c2ccccc2)ccc1OC | ? | 0% | 23µM* | -3% | i | 18µM*
COc1ccccc1NC(=O)CSc1nc2ncccc2[nH]1 | i | 6% | -7% | -11% | i | -14%
Cc1nc(N)nc(N)c1-c1ccc([N+](=O)[O-])cc1 | i | -2% | ? | 10µM* | i | 1.5µM*
COC(=O)c1ccc(OCC(=O)NC2CCCCCC2)cc1 | i | 26% | -25% | 24% | i | -3%
COc1ccc(CN(C)C(=O)c2ccc3c(=O)n4c(nc3c2)CCC4)c(OC)c1 | ? | 5% | ? | -1% | ? | ?
Cc1[nH]nc(-c2ccc(OCc3cnn(-c4ccccc4)c3)c(C)c2O)c1Oc1ccccc1 | i | 21µM* | -26% | 16µM* | 21µM* | ?
Cc1ccc(-c2cc(C(=O)N3CCN(C4CCS(=O)(=O)C4)CC3)c3ccccc3n2)cc1 (centres undefined) | ? | -19% | 13µM* | -8% | i | ?
O=C(NC1C/C=C\C(c2ccccc2)N(c2ccccc2)C(=O)C1)OCC1c2ccccc2-c2ccccc21 (centres undefined) | i | -2% | -82% | -11% | i | 0.16µM*
CCN(CC)S(=O)(=O)c1ccc2oc(C(=O)NCC3COc4ccccc4O3)c(C)c2c1 (centres undefined) | ? | -30% | ? | ? | i | 23µM*
Cc1ccc(S(=O)(=O)Nc2ccc3c(c2)CC(=O)N([C@H](C)CO)C[C@H](C)[C@H](CN(C)Cc2ccc4c(c2)OCO4)O3)cc1 | i | -11% | 21µM* | -24% | ? | 18µM*
COc1ccccc1N1CCN(CC(O)COc2c(OC)cccc2OC)CC1 (centres undefined) | ? | -15% | 16µM* | -14% | i | ?
CN(c1nc2ccccc2[nH]c1=O)C1CCCCC1 | i | -20% | ? | -9% | i | ?
COc1ccccc1/C=C/c1cncc(/C=C/c2ccccc2OC)c1 | i | nt | ? | nt | ? | 13µM*
